FUS suppressor = qHTS for Suppressors of FUS Proteinopathy: Primary screen using FUS-linked yeast assay. S. cerevisiae FUS-expressing, growth rescue, OD600, 24 h. Potency, µM (titrated, usually from 76.6 µM), actives largely listed as activators. actives 0.24% (n = 390,000). AID 1347120, 2019; further: nearly all actives have a fitted effect of over 55% in size
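Yeast FUS proteinopathy model; galactose-induced FUS (2%), starting OD 0.005. Cpds in dilution series, 24hr, 30C, 99% humidity. Abs 600 nm growth. Pos ctrl CP55940 (top 92uM final); neg ctrl DMSO.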
Abeta rescue = qHTS for compounds that reverse cellular toxicity of Amyloid beta (A-beta) peptide in yeast: Primary Screen; Potency, µM (highest dose often 46.1 µM), hits mostly activators; yeast expressing A-beta42, growth rescue, OD600, 48 h; response scale: 0% DMSO, 100% iron-clioquinol control; actives 0.063% (n = 410,000); further: nearly all actives have a fitted effect of over 55% in size
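Yeast A-beta toxicity model in growth medium with pinned compounds, 48 h at 30 C; growth read as absorbance at 600 nm. Normalized to FeCl3/clioquinol equimolar mix (positive) and DMSO (negative).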
PTAP TSG101 blk = qHTS Assay for Iinhibitors of HIV-1 Budding by Blocking the Interaction of PTAP/TSG101; Tumor susceptibility gene 101 protein (Homo sapiens), Q99816; Fluorescence polarization, FITC-PTAP peptide / Tsg101 binding; Potency, µM (titrated, usually from 115 µM), hits mostly inhibitors; 340,000 tested, under 10 active; AID 493005, 2010; active means well fitted inhibition curve with a large enough effect in the main read-out, with a control signal flat, not every such curve was filed as active; inconclusive means small, poorly fitted or top-dose-only effect, or effect the other way, or a change in a side signal; inactive means no such curve, though single readings can be large or run the other way
Target sequence (Q99816 whole entry, looked up): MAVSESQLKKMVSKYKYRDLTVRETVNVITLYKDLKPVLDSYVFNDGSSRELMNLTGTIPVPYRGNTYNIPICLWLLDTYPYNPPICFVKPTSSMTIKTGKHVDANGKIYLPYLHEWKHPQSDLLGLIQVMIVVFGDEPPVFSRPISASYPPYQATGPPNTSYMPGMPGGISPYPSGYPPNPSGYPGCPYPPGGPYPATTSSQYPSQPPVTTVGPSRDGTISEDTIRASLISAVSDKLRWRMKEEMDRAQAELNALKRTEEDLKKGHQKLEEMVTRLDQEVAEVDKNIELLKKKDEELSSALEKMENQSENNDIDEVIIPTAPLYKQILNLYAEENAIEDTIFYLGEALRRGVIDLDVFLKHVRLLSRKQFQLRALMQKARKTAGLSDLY
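Tsg101 binding domain (10 uM final) was mixed with compound and a FITC-labeled PTAP peptide (50 nM final) in HEPES pH 7.5 buffer with NaCl, Tween 20, EDTA and TCEP; fluorescence polarization was read after 20 min at r.t.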
aSyn rescue = qHTS of alpha-syn Inhibitors; Yeast expressing alpha-synuclein, growth rescue, BacTiter-Glo, 24 h; Potency, µM (top dose mostly 46.1 µM), hits mostly activators; actives 0.14% (n = 370,000); further: nearly all actives have a fitted effect of over 65% in size
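Screening used galactose-induced yeast with toxic alpha-synuclein levels, exposed to compound for 24 hr at 30 deg C. Cell growth, read with BacTiter-Glo luminescence, gave the measured signal.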
TDP43 rescue = qHTS of TDP-43 Inhibitors; actives 1.8% (n = 410,000); Potency, µM (titrated, usually from 46.1 µM), usual class: activators; AID 652104, 2013; TDP-43 expressing yeast growth rescue, BacTiter-Glo, 24 h; further: nearly all actives have a fitted effect of over 50% in size
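Readout is BacTiter-Glo luminescence of cell growth, so inhibitors register as activators. TDP-43-expressing yeast at OD600=0.02 in galactose medium, after raffinose pregrowth to mid-log, were incubated with compound for 24 hr at 30 deg C.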
Each line names hits and unclear results; the compound was inactive in the other large screens. Hits are enriched below; roughly 2.1% of the tested compounds scored in any of these assays. Unless noted, the call rests on the fitted dose curve; in most records, active means well fitted curve in the direction sought with a large enough effect; inconclusive means small, poorly fitted or top-dose-only effect, or another doubt; inactive means no such curve, though single readings can be large; an effect the other way counts as inactive or inconclusive.

O=c1c2ccccc2[nH]c(=S)n1Cc1ccc2c(c1)OCO2	none
CCN(CC(=O)Nc1ccc2c(c1)OCCO2)C(=O)/C=C/c1cccc(Br)c1	TDP43 rescue 13µM
O=C(COc1ccccc1Cl)NC(=S)N1CCc2ccccc21	Abeta rescue inconclusive, TDP43 rescue 17.8µM
COc1ccc(Nc2nc(-c3sc(C)nc3C)cs2)cc1	TDP43 rescue 20µM
COc1ccc([C@@H]2[C@@H]3C(=O)N(C(C)(C)C)C(=O)[C@@H]3[C@]3(Cc4ccccc4)C(=O)N(c4ccc(Br)cc4)C(=O)N23)cc1	none
O=C1N/C(=N\N=C\c2ccccn2)SC1Cc1cccc(SC(F)F)c1 (centres undefined)	Abeta rescue inconclusive, aSyn rescue 5.01µM (no result: FUS suppressor)
CC1(C(=O)NS(=O)(=O)c2ccc(Br)cc2)CCN1C(=O)C1(c2ccccc2)CC1 (centres undefined)	TDP43 rescue inconclusive (no result: PTAP TSG101 blk)
Cc1ccc(-c2cnc(C(O)c3cccc(Cl)c3)[nH]2)cc1 (centres undefined)	none (no result: PTAP TSG101 blk)
O=C(Nc1cccnc1)c1ccc([N+](=O)[O-])s1	TDP43 rescue 12.6µM
C#CCOCCOCCOCCNc1nc(N2CCN(C(=O)CCCCCCCCCCNC(=O)[C@@H](CCSC)n3cc(CCO)nn3)CC2)nc(N2CCN(C(=O)CCCCCCCCCCNC(=O)[C@H]([C@@H](C)CC)n3cc(CCCCN=C(N)N)nn3)CC2)n1	FUS suppressor 8.9µM, PTAP TSG101 blk inconclusive
COc1cccc(Cn2ncc3c4sc(S(C)=O)cc4n(C)c3c2=O)c1 (centres undefined)	none (no result: Abeta rescue, PTAP TSG101 blk, aSyn rescue, TDP43 rescue)
COc1ccc(-c2cn3c(C)c(C(=O)N4CCN(c5ccccc5F)CC4)sc3n2)cc1	FUS suppressor inconclusive
CC(=O)O[C@@H](Cc1ccc(O)cc1)C(=O)CC(C)C	none (no result: PTAP TSG101 blk)
COc1ccc(N2C(=O)CC(N3CCCCC3)C2=O)cc1 (centres undefined)	TDP43 rescue inconclusive
Clc1cccc2sc(N3CCOCC3)nc12	none
CCCCCCCCN1C(=O)[C@@H](CC(=O)N2CCSCC2)C[C@@]2(C(=O)OC)C1=C[C@H](C(C)C)O[C@@H]2C1CC1	FUS suppressor 4.5µM (no result: Abeta rescue, PTAP TSG101 blk, aSyn rescue, TDP43 rescue)
COc1ccc(/C=C/c2nc(C#N)c(N3CCCCCC3)o2)cc1OC	TDP43 rescue 18µM (no result: PTAP TSG101 blk, aSyn rescue)
CCc1ccccc1NC(=O)Cn1c(C(=O)OC)cc2oc(C)cc21	none (no result: PTAP TSG101 blk, aSyn rescue)
O=C1c2ccccc2N2C(=O)c3ccccc3[C@H]2N1c1ccccc1	TDP43 rescue 20µM
O=C(COc1ccccc1)NC(=S)N1CCc2ccccc21	none
COc1ccccc1-c1nnc(-c2ccc(N3CCOCC3)cc2)o1	TDP43 rescue 12.6µM
C#CCOCCOCCOCCNc1nc(N2CCN(C(=O)CCCCCCCCCCNC(=O)[C@H]([C@@H](C)CC)n3cc(CCCCCN)nn3)CC2)nc(N2CCN(C(=O)CCCCCCCCCCNC(=O)[C@@H]([C@H](C)O)n3cc(C)nn3)CC2)n1	FUS suppressor 13µM, TDP43 rescue inconclusive
O=C(Cn1ccc2cc(S(=O)(=O)N3CCCCCC3)ccc21)NCCc1ccccc1Cl	none (no result: PTAP TSG101 blk, aSyn rescue)
COC(=O)C1=C(C(=O)OC)[C@]2([C@@H]3CC=CCN[C@@H](Cc4ccccc4)C(=O)N3Cc3ccccc3)C=C[C@H]1O2	none
Cc1ccc(CC(=O)Nc2cccc(C)n2)cc1	none
Cc1ccc(SCCNC(=S)Nc2ccc(C)c(C)c2)cc1	none
Cc1ccc2oc(/N=C(\N)NC(=O)C(C)(C)C)nc2c1	none
O=C(OCc1nnc(-c2ccccc2)o1)c1ccc2c(c1)OCO2	FUS suppressor inconclusive
CCCC(=O)Nc1nc(C)c(-c2csc(Nc3ccc(Cl)cc3)n2)s1	FUS suppressor inconclusive, TDP43 rescue 14.1µM
CCCCNC(=O)C[C@H]1C[C@@]2(C(=O)OC)C(=C[C@H](C3CCCC3)O[C@@H]2C)N(Cc2cccc3ccccc23)C1=O	FUS suppressor 13µM (no result: Abeta rescue, PTAP TSG101 blk, aSyn rescue, TDP43 rescue)
O=C(C(=O)N1CCC(Cc2ccccc2)CC1)c1cccc(Br)c1	none (no result: PTAP TSG101 blk)
Cc1nn(C)c2c1c(C(F)(F)F)cc(=O)n2C(C)C(=O)NCCc1ccc(Cl)cc1 (centres undefined)	none (no result: PTAP TSG101 blk, aSyn rescue)
COc1cccc(/C=C/c2nccc3ccccc23)c1OC	none (no result: FUS suppressor, Abeta rescue, PTAP TSG101 blk, TDP43 rescue)
COc1ccc(NC(=O)Nc2nc3c(s2)CCCC3)cc1	aSyn rescue 13µM, TDP43 rescue 14µM (no result: FUS suppressor)
Clc1ccc(OCCn2cnc(Cl)c2Cl)cc1	Abeta rescue inconclusive, TDP43 rescue 11.2µM
COC(=O)[C@@H]1[C@H](O[Si](C)(C)C(C)(C)C)C2OC2C[C@H]1S(=O)(=O)c1ccccc1 (some centres undefined)	none (no result: Abeta rescue, PTAP TSG101 blk, aSyn rescue, TDP43 rescue)
CCCS(=O)(=O)NC(=O)C1(C)CCCN(C(=O)c2cccc(C(F)(F)F)c2)C1 (centres undefined)	none (no result: PTAP TSG101 blk)
Cc1ccc2scc(N3CCCC(C)C3)c(=O)c2c1 (centres undefined)	TDP43 rescue inconclusive (no result: PTAP TSG101 blk, aSyn rescue)
Oc1ccccc1C1N=C(c2ccccc2)NC(c2ccccc2)=N1	none
COc1ccccc1C(=O)OCc1c(-c2ccccc2)ncc2ccccc12	FUS suppressor inconclusive, TDP43 rescue 25µM
CCn1cc(C(=O)OCC(=O)OC2CC(C)CCC2C(C)C)c(=O)c2ccc(C)nc21 (centres undefined)	FUS suppressor inconclusive, TDP43 rescue 22.4µM
CC(C)C(=O)Nc1ccc2nc(SCCOc3ccccc3)sc2c1	none (no result: PTAP TSG101 blk, aSyn rescue)
O=C(CSc1ccc(-c2nc3ccccc3[nH]2)cn1)N1CCN(C(=O)c2ccco2)CC1	FUS suppressor 14.1µM
O=C(Cn1c(-c2cccs2)cc2ccccc21)NCCCN1CCN(c2ccccc2F)CC1	none (no result: PTAP TSG101 blk, aSyn rescue)
CC(C)Oc1ccc(C(=O)N2CCC(c3nc4ccccc4s3)CC2)cc1	none (no result: PTAP TSG101 blk, aSyn rescue)
CCN1C(=O)[C@H]2[C@@H](c3ccc(-c4ccc(Cl)c(Cl)c4)cc3)N[C@@](C)(C(=O)OC)[C@H]2C1=O	FUS suppressor 32µM, TDP43 rescue 20µM
O=C1CC(c2ccccc2)Oc2ccccc21 (centres undefined)	TDP43 rescue 14.1µM
O=c1c2sc3ccccc3c2n(Cc2ccccc2F)c(=O)n1Cc1ccccc1	none (no result: PTAP TSG101 blk, aSyn rescue)

Screening results from PubChem.
